Data reported in PubChem BioAssay (NCATS).
Records with an inconclusive call do not appear. Entries that show only a call come without a potency. Active and inactive are the calls of the source. Calls follow the shape of the dose curve; as a rule, active = well fitted inhibition curve with a large enough effect; inconclusive = small, poorly fitted or top-dose-only effect; inactive = flat fitted curve, though single readings scatter.

What was measured:
Experiment in all cases: qHTS profiling for inhibitors of Plasmodium falciparum proliferation (AID 504749); also: nearly all actives have a fitted effect of over 60% in size
Conditions in all cases: P. falciparum in erythrocytes, SYBR Green DNA, 72 h; series mostly up to 28.7 µM
CP201 = tested on: CP201
In short: (§1)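 Infected RBCs, 0.3% parasitemia/2.5% Hct final; cpd 72 h, 37 C, 5% CO2; lysis buffer with saponin/triton/SYBR Green I, o/n RT dark; FI 485/535; norm. to artemisinin (0.29 uM) and DMSO.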

CP203 = tested on: CP203
In short: as §1

CP211 = tested on: CP211
In short: as §1

CP215 = tested on: CP215
In short: as §1

CP217 = tested on: CP217
In short: as §1

CP237 = tested on: CP237
In short: as §1

CP238 = tested on: CP238
In short: as §1

CP247 = tested on: CP247
In short: as §1

CP250 = tested on: CP250
In short: as §1

CP252 = tested on: CP252
In short: as §1
Potency is read from the fitted curve at half-maximal effect.

SMILES | Potency (CP201) | Potency (CP203) | Potency (CP211) | Potency (CP215) | Potency (CP217) | Potency (CP237) | Potency (CP238) | Potency (CP247) | Potency (CP250) | Potency (CP252)
COc1ccc2cc3[n+](cc2c1OC)CCc1cc2c(cc1-3)OCO2 | 1.69 µM (active) | 1.07 µM (active) | 0.757 µM (active) | 0.953 µM (active) | 1.41 µM (active) | 1.26 µM (active) | 0.891 µM (active) | 3.16 µM (active) | 1.41 µM (active) | 1.12 µM (active)
CC[C@H](NC(C)C)[C@H](O)c1ccc(O)c2[nH]c(=O)ccc12 | inactive | inactive | inactive | inactive | inactive | inactive | inactive | inactive | inactive | inactive
CCOC(=O)[C@H](CCc1ccccc1)N[C@H]1CS[C@H](c2cccs2)CN(CC(=O)O)C1=O | inactive | inactive | inactive | inactive | – | inactive | inactive | inactive | inactive | inactive
C[C@@H](NCCCc1cccc(C(F)(F)F)c1)c1cccc2ccccc12 | 15.1 µM (active) | 10.7 µM (active) | 13.5 µM (active) | 10.7 µM (active) | 7.94 µM (active) | 3.55 µM (active) | 11.2 µM (active) | 10 µM (active) | – | 8.91 µM (active)
CNC1CCCN(c2c(F)cc3c(=O)c(C(=O)O)cn(C4CC4)c3c2OC)C1 (stereo unspecified) | inactive | inactive | inactive | inactive | inactive | inactive | inactive | – | inactive | inactive
CCn1cc(C(=O)O)c(=O)c2cc(F)c(N3CCNCC3)nc21 | inactive | inactive | inactive | inactive | inactive | – | inactive | inactive | inactive | –
C#CCN[C@@H]1CCc2ccccc21 | inactive | inactive | inactive | inactive | inactive | inactive | inactive | inactive | inactive | inactive
CCc1c2c(nc3ccc(OC(=O)N4CCC(N5CCCCC5)CC4)cc13)-c1cc3c(c(=O)n1C2)COC(=O)[C@]3(O)CC | inactive | inactive | inactive | inactive | inactive | inactive | inactive | inactive | inactive | inactive
CCCc1nc(C)c2c(=O)[nH]c(-c3cc(S(=O)(=O)N4CCN(CC)CC4)ccc3OCC)nn12 | inactive | inactive | inactive | inactive | inactive | – | inactive | inactive | inactive | inactive
CCCN[C@H]1CCc2nc(N)sc2C1 | inactive | inactive | inactive | inactive | inactive | inactive | inactive | inactive | inactive | inactive
Cn1nnc2c(C(N)=O)ncn2c1=O | inactive | inactive | inactive | – | inactive | inactive | inactive | inactive | inactive | inactive
CC(C)(Sc1cc(C(C)(C)C)c(O)c(C(C)(C)C)c1)Sc1cc(C(C)(C)C)c(O)c(C(C)(C)C)c1 | inactive | inactive | inactive | inactive | inactive | – | inactive | inactive | inactive | inactive
Nc1nc(N)c2nc(CNc3ccc(C(=O)NC(CCC(=O)O)C(=O)O)cc3)cnc2n1 (stereo unspecified) | inactive | inactive | inactive | inactive | inactive | inactive | inactive | inactive | inactive | inactive
COc1cnc(NS(=O)(=O)c2ccc(N)cc2)nc1 | inactive | inactive | inactive | inactive | inactive | inactive | inactive | inactive | inactive | inactive
O=S(=O)(O)CCS | inactive | inactive | inactive | inactive | inactive | inactive | inactive | inactive | inactive | inactive
COc1c(N2CCNC(C)C2)c(F)cc2c(=O)c(C(=O)O)cn(C3CC3)c12 (stereo unspecified) | inactive | inactive | inactive | inactive | inactive | inactive | inactive | inactive | – | inactive
COc1ncnc(NS(=O)(=O)c2ccc(N)cc2)c1OC | inactive | inactive | inactive | inactive | inactive | inactive | inactive | inactive | inactive | inactive
CN(Cc1cc(Br)cc(Br)c1N)C1CCCCC1 | inactive | inactive | inactive | inactive | inactive | – | – | inactive | inactive | inactive
O=NN(CCCl)C(=O)NC1CCCCC1 | inactive | inactive | inactive | inactive | inactive | inactive | inactive | inactive | inactive | inactive
CC1=CC(=O)c2ccccc2C1=O | inactive | inactive | inactive | inactive | inactive | – | inactive | – | – | inactive
CCCc1cc(C(N)=S)ccn1 | inactive | inactive | inactive | inactive | inactive | inactive | inactive | inactive | inactive | inactive
CC1=NN(c2ccccc2)C(=O)C1 | inactive | inactive | inactive | inactive | inactive | inactive | inactive | inactive | inactive | inactive
O=c1cc(O)c(Cl)c[nH]1 | inactive | inactive | inactive | inactive | inactive | inactive | inactive | inactive | inactive | inactive
O=C(O)c1cc(=O)[nH]c(=O)[nH]1 | inactive | inactive | inactive | inactive | inactive | inactive | inactive | inactive | inactive | inactive
COc1cc(NS(=O)(=O)c2ccc(N)cc2)nc(OC)n1 | inactive | inactive | inactive | inactive | inactive | inactive | inactive | inactive | inactive | inactive
